In PubChem BioAssay (Tox21):
Where “and” joins values, the source holds several entries; their conditions need not be identical. Equal values may be shown once. Inconclusive results are not listed. Calls of active or inactive are those of the source. Unless noted, the call rests on the fitted dose curve; in most records, active means well fitted curve in the direction sought with a large enough effect in the repeat runs; inconclusive means weak or mixed curves; inactive means no such curve, though single readings can be large; an effect the other way counts as inactive or inconclusive.

Columns and labels:
[1] = qHTS assay to identify small molecule antagonists of the sonic hedgehog signaling (Shh) pathway (AID 1259369; calls by dose curve; further: nearly all actives have a fitted effect of over 45% in size; further: potency means the concentration at half of the fitted maximal effect)
In short: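 Luminescence readout: firefly Luc under Gli1 response element in 3T3Gli1-Luc cells (NIH/3T3 clone). Antagonist mode, stimulation by conditioned medium; compound exposure 24hr at 37 C, 5% CO2.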

[2] = molecular target: Estrogen receptor beta (Homo sapiens) (UniProt Q92731); test: qHTS assay to identify small molecule agonists of the estrogen receptor beta (ER-beta) signaling pathway (AID 1259377; active means well fitted activation curve with a large enough effect in the signal ratio in the repeat runs, not every such curve was filed as active; the % refers to the signal ratio)
In short: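 HEK293T ER-beta-UAS-bla; 2% charcoal-stripped FBS; cells pre-incubated 6 hr, compound 16 hr, 37C/5% CO2; LiveBLAzer B/G FRET substrate 2 h RT; fluorescence intensity read.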

[3] = molecular target: Estrogen receptor beta (Homo sapiens) (UniProt Q92731); test: qHTS assay to identify small molecule antagonists of the estrogen receptor beta (ER-beta) signaling pathway (AID 1259378; active means well fitted inhibition curve with a large enough effect in the signal ratio in the repeat runs, not every such curve was filed as active; the % refers to the signal ratio)
In short: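 Antagonist mode: compounds added to beta-lactamase reporter HEK293T ER-beta-UAS cells stimulated with E2 (1nM final), 16 hr at 37C. LiveBLAzer B/G FRET substrate, 2 hours room temperature, fluorescence read-out.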

[4] = qHTS assay to identify small molecule agonists of the androgen receptor (AR) signaling pathway in the presence of an antagonist - cell viability counter screen (AID 1259379); further: nearly all actives have a fitted effect of over 25% in size; further: potency means the concentration at half of the fitted maximal effect
In short: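 Viability counter screen: CellTiter-Fluor fluorescence, measured in the same wells as the luciferase read-out. MDA-kb2 cells, 3,000/well, with nilutamide at 3.0uM final and compounds at 15 concentrations, 16 hr at 37C, 0% CO2.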

[5] = qHTS assay to identify small molecule agonists of the estrogen receptor beta (ER-beta) signaling pathway - cell viability counter screen (AID 1259380); further: nearly all actives have a fitted effect of over 30% in size
In short: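 Luminescence read-out (CellTiter-Glo, 30 min, room temp) taken in the same wells as the beta-lactamase reporter assay; ER-beta-UAS-bla HEK293T cells exposed to DMSO-dissolved compounds for 16 hr at 37C in 2% charcoal-stripped FBS medium.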

[6] = qHTS assay to identify small molecule antagonists of the estrogen receptor beta (ER-beta) signaling pathway - cell viability counter screen (AID 1259382);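 further: HEK293T cells carrying ER-beta-UAS-bla reporter stimulated with estradiol; series mostly up to about 92 µM; nearly all actives have a fitted effect of over 55% in size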
In short: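 Luminescent ATP read-out (CellTiter-Glo, 30 min, RT) taken in the same wells as the bla reporter assay. HEK293T ER-beta-UAS-bla cells in 2% charcoal-stripped FBS were exposed to compounds with 1nM E2 for 16 hr at 37C.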

[7] = molecular target: Estrogen receptor (Homo sapiens) (UniProt P03372); test: qHTS assay to identify small molecule agonists of the estrogen receptor alpha (ER-alpha) signaling pathway in the presence of an antagonist (AID 1259383; calls by dose curve; further: top concentration of the series differs between compounds; nearly all actives have a fitted effect of over 15% in size)
In short: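 Luciferase luminescence (ONE-Glo, 30min at room temperature) measured in VM7Luc4E2 cells after 22hr compound exposure at 15 concentrations, with 10.0nM ICI-182,780 final present; cells express endogenous ER-alpha and carry four EREs upstream of luciferase.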

[8] = qHTS assay to identify small molecule agonists or antagonists of the thyroid stimulating hormone receptor (TSHR) signaling pathway - wild type cell line counter screen (AID 1259384; calls by dose curve)
In short: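 Counter screen in untransfected Hek293: compounds (15-point titration, triplicate) plus phosphodiesterase inhibitor Ro20-1724 added after 18 h plating; 30 min RT. Intracellular cAMP via competitive d2/cryptate immunoassay, 1 h incubation.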

[9] = molecular target: Thyrotropin receptor (Homo sapiens) (UniProt P16473); test: qHTS assay to identify small molecule antagonists of the thyroid stimulating hormone receptor (TSHR) signaling pathway (AID 1259385; calls by dose curve; further: nearly all actives have a fitted effect of over 20% in size)
In short: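 Antagonist mode: compound-treated TSHR-expressing HEK293 cells were stimulated with 1.5 ng/mL TSH (final) in presence of Ro20-1724 for 30 min at RT. HTRF cAMP detection after 1 h; each compound tested at 15 concentrations, triplicate.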

[10] = qHTS assay to identify small molecule agonists of the estrogen receptor alpha (ER-alpha) signaling pathway in the presence of an antagonist - cell viability counter screen (AID 1259386);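 further: series mostly up to about 92 µM; cells exposed to compounds for 22 h at 37 °C before the viability read; nearly all actives have a fitted effect of over 30% in size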
In short: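 Read-out: CellTiter-Fluor fluorescence after 1hr reagent incubation, measured in the same wells as the luciferase readout. VM7Luc4E2 cells were exposed to 15 compound concentrations with 10.0nM ICI-182,780 for 22hr at 37C.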

[11] = qHTS assay to identify small molecule antagonists of the progesterone receptor (PR) signaling pathway - cell viability counter screen (AID 1346798);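 further: HEK293T PR-UAS-bla cells stimulated with the agonist R5020; series mostly up to about 92 µM; nearly all actives have a fitted effect of over 50% in size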
In short: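 HEK293T PR-UAS-bla, 2% charcoal-stripped FBS; 4 hr pre-plate; cpd + R5020, 16 h 37C; LiveBLAzer read first; then CellTiter-Glo 30 min RT, luminescence.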

[12] = qHTS assay to identify small molecule agonists of the progesterone receptor (PR) signaling pathway - cell viability counter screen (AID 1346799; calls by dose curve; further: nearly all actives have a fitted effect of over 45% in size)
In short: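 Luminescence from CellTiter-Glo, added after the beta-lactamase FRET read in the same wells, gave cytotoxicity in PR-UAS-bla HEK293T cells treated with compounds for 16 hr at 37C.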

[13] = qHTS assay to identify small molecule antagonists of the TGF-beta/Smad signaling pathway - cell viability counter screen (AID 1346824); further: nearly all actives have a fitted effect of over 50% in size
In short: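 Cytotoxicity counter-screen run in the same wells as the beta-lactamase Smad reporter read: CellTiter-Glo luminescence after 30 min at room temperature. HEK 293T SBE-bla cells had 5 hr compound exposure at 37 C with TGF-beta1 (0.25 ng/mL stock).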

[14] = qHTS assay to identify small molecule agonists of the TGF-beta/Smad signaling pathway - cell viability counter screen (AID 1346829); further: top concentration of the series differs between compounds; nearly all actives have a fitted effect of over 45% in size
In short: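 Luminescence from CellTiter-Glo, read after a 30 min room-temperature incubation, gives cell viability of SBE-bla HEK 293T cells treated 5 hr with compounds at 37 C.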

[15] = qHTS assay to identify small molecule agonists of the TGF-beta/Smad signaling pathway (AID 1346859; active means well fitted activation curve with a large enough effect in the signal ratio in the repeat runs, not every such curve was filed as active; the % refers to the signal ratio; further: series mostly up to about 77 µM)
In short: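 SBE-bla HEK 293T, 4,000 cells/well, plated o/n; cpd in DMSO, 5 hr, 37 C/5% CO2; B/G FRET substrate 2 hr RT; ex 405, em 460/530 nm.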

[16] = molecular target: Progesterone receptor (Homo sapiens) (UniProt P06401); test: qHTS assay to identify small molecule agonists of the progesterone receptor (PR) signaling pathway (AID 1346784; calls by dose curve; further: nearly all actives have a fitted effect of over 30% in size)
In short: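 Beta-lactamase reporter read-out: after 16 hr compound treatment at 37C and a further 2 hr at room temperature with LiveBLAzer B/G FRET substrate, fluorescence was measured in PR-UAS-bla HEK 293T cells grown in 2% charcoal-stripped serum.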

[17] = molecular target: Progesterone receptor (Homo sapiens) (UniProt P06401); test: qHTS assay to identify small molecule antagonists of the progesterone receptor (PR) signaling pathway (AID 1346795; active means well fitted inhibition curve with a large enough effect in the signal ratio in the repeat runs, not every such curve was filed as active; the % refers to the signal ratio)
In short: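 Read-out is fluorescence from the LiveBLAzer B/G FRET substrate, cleaved by a UAS-controlled beta-lactamase in PR-UAS-bla HEK293T cells after 16 hr exposure to compound plus 1 nM promegestone (final), followed by 2 hr at room temperature.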

[18] = molecular target: Thyrotropin-releasing hormone receptor (Homo sapiens) (UniProt P34981); test: qHTS assay to identify small molecule antagonists of the thyrotropin-releasing hormone receptor (TRHR) signaling pathway (AID 1346877; active means well fitted inhibition curve with a large enough effect in the repeat runs, not every such curve was filed as active; further: series mostly up to about 51 µM)
In short: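 HEK293/TRHR cells, 18 h, 37 °C; Ca2+ dye 2 h; cpd 5 min RT; TRH 1 nM final; fluorescence read 3 min, 1 s intervals; 15 concs, triplicate.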

[19] = molecular target: Thyrotropin-releasing hormone receptor (Homo sapiens) (UniProt P34981); test: qHTS assay to identify small molecule agonists of the thyrotropin-releasing hormone receptor (TRHR) signaling pathway (AID 1346891; calls by dose curve; further: series mostly up to about 58 µM)
In short: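 Intracellular calcium rise, read as fluorescence every second for 3 min, served as the agonist signal in dye-loaded HEK293 cells expressing TRHR; each compound ran at 15 concentrations in triplicate.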

[20] = molecular target: Androgen receptor (Homo sapiens) (UniProt P10275); test: qHTS assay to identify small molecule agonists of the androgen receptor (AR) signaling pathway in the presence of an antagonist (AID 1259381; calls by dose curve; further: nearly all actives have a fitted effect of over 15% in size)
In short: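 Luciferase read-out (ONE-Glo, 30min room temperature) in MDA-kb2 MMTV-reporter cells; agonist mode run in presence of AR antagonist nilutamide, 3.0uM final. Compounds tested as 15-point series, 16hr exposure at 37C, 0% CO2.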

Measured: Potency

Thyrotropin receptor (Homo sapiens), sequence (P16473 whole entry, looked up): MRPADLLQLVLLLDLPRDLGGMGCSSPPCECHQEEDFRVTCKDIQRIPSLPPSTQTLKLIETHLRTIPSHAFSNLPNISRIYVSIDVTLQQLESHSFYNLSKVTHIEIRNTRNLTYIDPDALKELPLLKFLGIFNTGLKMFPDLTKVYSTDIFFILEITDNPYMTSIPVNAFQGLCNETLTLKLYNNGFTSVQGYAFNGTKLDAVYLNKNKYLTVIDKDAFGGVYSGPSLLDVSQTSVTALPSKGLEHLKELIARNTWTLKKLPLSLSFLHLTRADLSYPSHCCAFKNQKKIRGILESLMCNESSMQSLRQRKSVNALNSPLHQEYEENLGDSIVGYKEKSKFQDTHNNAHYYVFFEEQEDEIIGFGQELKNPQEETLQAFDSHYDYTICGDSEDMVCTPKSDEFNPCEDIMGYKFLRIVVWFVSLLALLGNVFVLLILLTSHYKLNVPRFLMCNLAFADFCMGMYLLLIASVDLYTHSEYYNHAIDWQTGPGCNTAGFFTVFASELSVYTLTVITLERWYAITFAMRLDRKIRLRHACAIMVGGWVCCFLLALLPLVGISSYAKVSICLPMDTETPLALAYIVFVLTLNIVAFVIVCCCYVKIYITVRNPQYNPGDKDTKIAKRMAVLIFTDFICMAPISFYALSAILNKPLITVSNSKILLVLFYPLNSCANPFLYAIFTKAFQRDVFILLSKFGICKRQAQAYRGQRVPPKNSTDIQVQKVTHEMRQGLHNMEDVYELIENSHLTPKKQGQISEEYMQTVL
Estrogen receptor beta (Homo sapiens), sequence (Q92731 whole entry, looked up): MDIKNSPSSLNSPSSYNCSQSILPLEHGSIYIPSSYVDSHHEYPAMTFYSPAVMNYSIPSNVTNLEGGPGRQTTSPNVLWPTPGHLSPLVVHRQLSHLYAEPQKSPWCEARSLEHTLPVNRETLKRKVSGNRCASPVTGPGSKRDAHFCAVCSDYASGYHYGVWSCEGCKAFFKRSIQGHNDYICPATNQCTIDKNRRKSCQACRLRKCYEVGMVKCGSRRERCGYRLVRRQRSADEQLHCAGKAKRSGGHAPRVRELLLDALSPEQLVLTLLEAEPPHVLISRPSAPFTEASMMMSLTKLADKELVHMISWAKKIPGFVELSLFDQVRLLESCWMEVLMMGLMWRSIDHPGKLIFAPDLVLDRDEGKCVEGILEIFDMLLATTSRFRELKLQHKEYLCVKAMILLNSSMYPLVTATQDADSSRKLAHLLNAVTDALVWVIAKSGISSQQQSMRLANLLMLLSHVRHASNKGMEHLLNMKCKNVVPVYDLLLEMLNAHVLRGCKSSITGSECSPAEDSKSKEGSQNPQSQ
Thyrotropin-releasing hormone receptor (Homo sapiens), sequence (P34981 whole entry, looked up): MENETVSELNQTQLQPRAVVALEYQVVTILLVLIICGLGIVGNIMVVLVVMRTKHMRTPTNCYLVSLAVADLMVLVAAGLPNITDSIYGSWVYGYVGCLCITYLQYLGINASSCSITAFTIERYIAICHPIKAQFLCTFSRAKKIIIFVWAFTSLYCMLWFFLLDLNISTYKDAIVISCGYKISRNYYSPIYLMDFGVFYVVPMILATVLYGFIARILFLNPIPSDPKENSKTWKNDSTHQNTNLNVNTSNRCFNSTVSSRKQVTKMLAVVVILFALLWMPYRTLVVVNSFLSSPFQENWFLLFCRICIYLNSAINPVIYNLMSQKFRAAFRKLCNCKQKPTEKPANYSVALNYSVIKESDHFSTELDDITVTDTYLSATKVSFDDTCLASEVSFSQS
Progesterone receptor (Homo sapiens), sequence (P06401 whole entry, looked up): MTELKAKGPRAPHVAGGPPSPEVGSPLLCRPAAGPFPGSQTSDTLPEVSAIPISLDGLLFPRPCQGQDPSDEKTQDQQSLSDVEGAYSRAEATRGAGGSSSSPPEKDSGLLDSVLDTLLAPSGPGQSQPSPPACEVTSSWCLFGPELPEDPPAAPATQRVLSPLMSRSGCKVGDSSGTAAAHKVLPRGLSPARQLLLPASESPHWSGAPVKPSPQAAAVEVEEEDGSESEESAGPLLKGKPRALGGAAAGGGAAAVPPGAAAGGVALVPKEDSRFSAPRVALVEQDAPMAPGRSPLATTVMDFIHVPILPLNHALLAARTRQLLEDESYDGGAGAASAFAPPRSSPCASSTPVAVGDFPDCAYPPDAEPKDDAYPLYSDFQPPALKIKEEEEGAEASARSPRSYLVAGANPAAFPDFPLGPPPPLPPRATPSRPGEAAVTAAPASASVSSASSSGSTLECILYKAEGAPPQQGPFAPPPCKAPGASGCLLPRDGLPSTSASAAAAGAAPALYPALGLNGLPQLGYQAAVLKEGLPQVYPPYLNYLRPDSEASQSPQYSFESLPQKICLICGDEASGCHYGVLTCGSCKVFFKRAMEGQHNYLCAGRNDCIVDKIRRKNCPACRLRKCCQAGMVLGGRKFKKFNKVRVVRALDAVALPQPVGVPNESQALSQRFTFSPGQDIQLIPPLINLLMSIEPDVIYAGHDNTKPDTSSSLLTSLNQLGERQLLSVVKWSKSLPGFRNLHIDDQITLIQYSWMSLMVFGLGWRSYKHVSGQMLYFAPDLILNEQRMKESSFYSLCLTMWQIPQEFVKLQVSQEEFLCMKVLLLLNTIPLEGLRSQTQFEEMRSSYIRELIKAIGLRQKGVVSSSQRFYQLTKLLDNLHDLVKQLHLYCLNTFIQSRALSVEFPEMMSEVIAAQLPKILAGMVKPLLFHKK
Androgen receptor (Homo sapiens), sequence (P10275 whole entry, looked up): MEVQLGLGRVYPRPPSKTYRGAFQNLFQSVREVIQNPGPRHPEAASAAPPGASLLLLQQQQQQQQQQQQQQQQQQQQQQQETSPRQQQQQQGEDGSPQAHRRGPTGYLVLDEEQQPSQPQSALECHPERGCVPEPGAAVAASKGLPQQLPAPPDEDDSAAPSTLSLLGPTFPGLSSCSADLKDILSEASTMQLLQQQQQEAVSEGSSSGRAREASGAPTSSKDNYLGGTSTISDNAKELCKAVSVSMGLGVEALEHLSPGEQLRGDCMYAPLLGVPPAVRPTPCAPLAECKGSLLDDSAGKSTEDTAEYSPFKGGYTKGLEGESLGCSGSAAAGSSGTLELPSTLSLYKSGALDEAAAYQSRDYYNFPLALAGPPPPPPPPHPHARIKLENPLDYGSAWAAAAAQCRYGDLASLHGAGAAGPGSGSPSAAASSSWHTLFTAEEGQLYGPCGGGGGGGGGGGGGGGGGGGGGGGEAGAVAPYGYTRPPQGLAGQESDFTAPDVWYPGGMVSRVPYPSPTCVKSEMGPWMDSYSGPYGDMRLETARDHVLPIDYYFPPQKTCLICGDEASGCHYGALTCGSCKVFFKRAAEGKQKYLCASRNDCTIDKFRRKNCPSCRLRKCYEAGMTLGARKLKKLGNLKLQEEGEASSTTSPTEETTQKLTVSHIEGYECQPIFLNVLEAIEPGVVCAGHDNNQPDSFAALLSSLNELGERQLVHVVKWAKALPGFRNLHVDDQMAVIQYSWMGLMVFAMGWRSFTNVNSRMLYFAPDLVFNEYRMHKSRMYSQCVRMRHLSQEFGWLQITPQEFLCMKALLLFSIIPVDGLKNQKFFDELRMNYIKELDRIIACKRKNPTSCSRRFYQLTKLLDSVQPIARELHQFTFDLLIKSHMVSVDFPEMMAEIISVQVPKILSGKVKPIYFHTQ
Estrogen receptor (Homo sapiens), sequence (P03372 whole entry, looked up): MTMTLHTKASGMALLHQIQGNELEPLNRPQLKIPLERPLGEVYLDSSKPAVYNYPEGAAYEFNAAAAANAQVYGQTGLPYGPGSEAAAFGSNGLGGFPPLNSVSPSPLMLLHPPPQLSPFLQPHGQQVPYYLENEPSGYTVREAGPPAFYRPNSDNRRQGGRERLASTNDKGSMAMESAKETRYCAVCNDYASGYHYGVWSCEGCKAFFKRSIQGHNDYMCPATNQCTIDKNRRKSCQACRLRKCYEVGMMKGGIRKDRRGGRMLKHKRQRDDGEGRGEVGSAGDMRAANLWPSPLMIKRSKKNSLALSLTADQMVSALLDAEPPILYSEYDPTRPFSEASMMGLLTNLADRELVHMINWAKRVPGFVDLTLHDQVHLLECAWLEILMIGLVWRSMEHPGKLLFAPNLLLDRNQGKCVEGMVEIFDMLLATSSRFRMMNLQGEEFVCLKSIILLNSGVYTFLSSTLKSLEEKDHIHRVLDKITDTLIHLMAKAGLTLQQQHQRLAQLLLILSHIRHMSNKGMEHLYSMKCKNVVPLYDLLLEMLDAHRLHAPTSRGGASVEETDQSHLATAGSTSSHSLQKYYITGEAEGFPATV

NC(=S)c1c(Cl)cccc1Cl
not listed: [16] | [17] | [18] | [19] | [20]
inactive: all other assays above

CC(C)(c1ccccc1)c1cc(-n2nc3ccccc3n2)c(O)c(C(C)(C)c2ccccc2)c1
not listed: [12] | [20]
inactive: all other assays above

NP(N)(=O)NC(=O)c1ccc(F)cc1
not listed: [17]
inactive: all other assays above

C=CCc1ccccc1O
not listed: [8] | [9] | [20]
inactive: all other assays above

CCOP(=S)(OCC)Oc1ccc(S(C)=O)cc1 (stereo unspecified)
not listed: [14] | [20]
inactive: all other assays above

CCCCC1C(=O)NC(=O)N(C2CCCCC2)C1=O (stereo unspecified)
not listed: [8] | [9] | [16] | [17] | [18] | [19] | [20]
inactive: all other assays above

C1CCNCC1
not listed: [18] | [19] | [20]
inactive: all other assays above

Cc1cnc(C2=NC(C)(C(C)C)C(=O)N2)c(C(=O)O)c1 (stereo unspecified)
inactive: all assays above

CCCCCBr
not listed: [9]
inactive: all other assays above

O=C(CCl)CCl
active: [1] 19.3 µM | [4] 63.4 µM and 48.6 µM
not listed: [20]
inactive: all other assays above

CCCCC(CC)COC(=O)c1c(Br)c(Br)c(Br)c(Br)c1C(=O)OCC(CC)CCCC (stereo unspecified)
not listed: [16] | [20]
inactive: all other assays above

ClCc1ccccc1Cl
not listed: [7] | [14] | [16] | [17] | [18] | [19]
inactive: all other assays above

CCCSP(=S)(OCC)Oc1ccc(SC)cc1 (stereo unspecified)
active: [1] 61.1 µM
not listed: [14] | [17] | [18] | [19] | [20]
inactive: all other assays above

COCc1cnc(C2=NC(C)(C(C)C)C(=O)N2)c(C(=O)O)c1 (stereo unspecified)
not listed: [12]
inactive: all other assays above

O=C(O)COc1cc(Cl)c(Cl)cc1Cl
not listed: [7] | [12] | [15] | [18] | [19]
inactive: all other assays above

CCC1(CCC(C)C)C(=O)NC(=O)NC1=O
not listed: [7] | [8] | [9] | [18] | [19]
inactive: all other assays above
